Sampled rows, rich in hits. Any-hit rate of the full collection: about 18%.
TDP1 inh: TDP1 (human) enzyme inhibition | Q9NUW8 | Potency, µM (doses to about 130 µM), for the others: at the top dose activity change, negative = inhibition, hits mostly inhibitors | 350,000 compounds, 0.28% hits | recombinant TDP1, AlphaScreen DNA substrate cleavage; further: potency means the concentration at half of the fitted maximal effect; on the % scale 0 is the no-effect control and ±100 the full control effect; nearly all actives have a fitted effect of over 40% in size
Target sequence (Q9NUW8 whole entry, looked up): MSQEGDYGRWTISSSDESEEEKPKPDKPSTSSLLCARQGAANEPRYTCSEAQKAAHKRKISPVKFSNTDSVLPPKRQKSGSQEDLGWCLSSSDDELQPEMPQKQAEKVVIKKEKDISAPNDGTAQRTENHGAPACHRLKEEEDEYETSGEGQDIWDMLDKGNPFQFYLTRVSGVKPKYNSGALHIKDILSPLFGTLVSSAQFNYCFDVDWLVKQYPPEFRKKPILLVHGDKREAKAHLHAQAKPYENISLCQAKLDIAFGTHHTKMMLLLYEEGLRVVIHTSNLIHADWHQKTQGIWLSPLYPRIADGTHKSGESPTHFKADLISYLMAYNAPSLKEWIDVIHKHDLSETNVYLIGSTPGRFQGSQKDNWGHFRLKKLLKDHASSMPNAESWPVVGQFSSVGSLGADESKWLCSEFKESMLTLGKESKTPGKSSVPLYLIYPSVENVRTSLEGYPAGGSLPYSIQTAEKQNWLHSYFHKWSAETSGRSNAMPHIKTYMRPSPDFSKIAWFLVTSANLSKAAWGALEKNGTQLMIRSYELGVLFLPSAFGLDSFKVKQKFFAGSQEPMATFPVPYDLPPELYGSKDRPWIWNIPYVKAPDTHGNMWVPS
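Steps: enzyme plus compound, 15 min RT; add biotin/phosphotyrosine-FITC oligonucleotide (15 nM final), react 5 min; add donor/acceptor beads (10 ug/ml final), 10 min; read AlphaScreen. Tdp1 at 1 nM final.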
IL1B secr inh: blocks inflammasome-driven IL-1 beta release; THP-1 LPS/ATP IL-1B secretion, AlphaLISA, 16 h; active compounds read low; activity change, % at 57.5 µM; 360,000 compounds, 4.7% hits; AID 743279; in the data active means activity change below about -50%; inconclusive means mostly about -30% to -49%; further: on the % scale 0 is the no-effect control and ±100 the full control effect
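Secreted IL-1B measured by AlphaLISA bead assay after 16 h compound exposure of THP-1 cells; compounds (final up to 57.5 uM) added 1 h before LPS (250 ng/mL) and ATP (1.25 mM) stimulation; lower signal means less secretion.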
DT40 TDP1 no CPT: qHTS for Inhibitors of human tyrosyl-DNA phosphodiesterase 1 (TDP1): qHTS in cells in absence of CPT; DT40 Tdp1-/- hTDP1 cells, no CPT, ATP luminescence, 48 h; Potency, µM (series often up to 46.2 µM), inactives show at the top dose activity change, negative = growth inhibition, usual class: inhibitors; 420,000 compounds, 15% hits; further: potency means the concentration at half of the fitted maximal effect; on the % scale 0 is the no-effect control and ±100 the full control effect; nearly all actives have a fitted effect of over 55% in size
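Seeded 400 DT40-hTDP1 cells/well (vehicle DMSO, no 20 nM CPT); pinned compounds; ≥48 hr at 37 °C; CellTiter-Glo luminescence as viability measure.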
DT40 TDP1 CPT: DT40-hTDP1 cell growth loss with CPT. Potency, µM (highest dose often 46.2 µM), inactives show at the top dose activity change, negative = growth inhibition, hits mostly inhibitors. 420,000 compounds, 12% hits. AID 686979. chicken DT40 Tdp1-/-;hTDP1 cells + 20 nM CPT, ATP luminescence, 48 h; further: potency means the concentration at half of the fitted maximal effect; on the % scale 0 is the no-effect control and ±100 the full control effect; nearly all actives have a fitted effect of over 55% in size
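Chicken DT40 Tdp1-/- cells stably complemented with human TDP1 were seeded at 400 cells/well in medium containing 20 nM camptothecin, exposed to pin-transferred compounds, and grown at 37 °C for at least 48 hr. Viability was read as ATP luminescence.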
HepG2 viability: HepG2 cytotoxicity, counter-screen for TGF-b inhibitors; AID 588856; Potency, µM (highest dose often 46.1 µM), for the others: at the top dose activity change, negative = cytotoxicity, hits mostly cytotoxic; HepG2 CAGA-GFP viability, ATP luminescence, 18 h; 410,000 compounds, 0.76% hits; further: potency means the concentration at half of the fitted maximal effect
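CellTiter-Glo luminescence gave cytotoxicity after 18 hours at 37 degrees C. The cells were HepG2 CAGA-GFP in 1% FBS DMEM, stimulated with 500 pg/mL TGF-beta after compound addition. %Activity was normalised to no-cell wells (complete cell-killing) and DMSO (no toxicity), and curves were fitted and classified.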
TGFb SMAD3 inh: inhibitors of TGF-b signaling | HepG2 CAGA-GFP TGF-b/SMAD3 reporter, GFP fluorescence, 18 h; TGF-beta stimulated, 500 pg/mL final | Potency, µM (highest dose often 46.1 µM), for inactives: at the top dose activity, negative = inhibition, actives largely listed as inhibitors | 410,000 compounds, 1.2% hits | AID 588855; further: potency means the concentration at half of the fitted maximal effect; on the % scale 0 is the no-effect control and ±100 the full control effect; nearly all actives have a fitted effect of over 65% in size
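HEPG2 CAGA-GFP cells (1000/well, DMEM with 1% FBS) were pre-incubated 2 h at 37 degrees C, given compound by pin tool, then stimulated with TGF-beta at 500 pg/mL final for 18 h before per-cell GFP fluorescence imaging.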
* = called active by the depositor; ? = inconclusive; . = no result given. Unless noted, the call rests on the fitted dose curve; in most records, active means well fitted curve in the direction sought with a large enough effect; inconclusive means small, poorly fitted or top-dose-only effect, or another doubt; inactive means no such curve, though single readings can be large; an effect the other way counts as inactive or inconclusive.

SMILES | TDP1 inh | IL1B secr inh | DT40 TDP1 no CPT | DT40 TDP1 CPT | HepG2 viability | TGFb SMAD3 inh
COc1cc(NC(=O)CSc2nc3ccccc3nc2Cc2ccc(Cl)cc2)cc(OC)c1 | 2.7% | . | -16.2% | -7.2% | -6.9% | 0.0%
O=C(NC1CCCCC1)Oc1cc2oc(=O)sc2cc1Br | . | -17.1 | ? | 16.4µM* | -21.5% | -11.0%
CC(C)Oc1ccc(C(=O)Nc2nc3ccccc3[nH]2)cc1 | 1.4% | -4.0 | 9.2µM* | 18.4µM* | -21.2% | 1.7%
CCOc1ccc(NC(=O)c2ccc(-c3nc(COc4ccccc4)c(C)o3)cc2)cc1 | 0.0% | . | 2.1% | -17.9% | -36.2% | -11.7%
Cc1ccc2[nH]c3c(NCc4ccccc4)ncnc3c2c1 | . | -1.7 | 16.4µM* | 20.6µM* | -11.9% | ?
Cn1cc(C(=O)NCc2ccc(F)cc2)c(=O)c2cc(S(=O)(=O)N3CCCCC3)ccc21 | 0.0% | ? | 16.4µM* | 23.1µM* | 1.5% | -15.0%
OCCC1CN(Cc2ccccc2-c2ccco2)CCN1Cc1ccccc1 (configuration not stated) | -5.4% | -9.7 | ? | -6.7% | 3.4% | -3.4%
CCOc1ccc(CN2CCN(C3CCSCC3)CC2CCO)cc1 (configuration not stated) | -2.4% | -6.3 | -26.2% | 10.6% | -54.3% | -4.0%
CCN(CC)c1cc(C)c(/C=C/c2ccnc3ccccc23)cc1C | . | . | 12.6µM* | 10µM* | -62.7% | -28.2%
C[n+]1ccc(C(c2c[nH]c3ccccc23)c2cc[n+](C)c3ccccc23)c2ccccc21 | . | . | 0.562µM* | 0.562µM* | -76.6% | ?
COc1cc(C(=O)N(CCCN(C)C)c2nc3c(OC)cccc3s2)cc(OC)c1OC | -1.2% | . | 20.6µM* | ? | -13.9% | -11.3%
COc1cc2c(cc1OC)C(c1ccc(Cl)cc1)N(c1cccc(C#N)c1)C(=O)C2 (configuration not stated) | 3.7% | . | ? | 23.1µM* | -21.5% | 3.3%
CCCCCCCCN1C(=O)[C@H](CC(=O)NCCCC)C[C@@]2(C(=O)OC)CC(C)(C)CC=C12 | . | 15.2 | 11.6µM* | 10.3µM* | . | .
CC(NC(=O)c1ccc(Cl)c(S(=O)(=O)NC2CC2)c1)c1ccco1 (configuration not stated) | . | ? | -19.9% | -0.1% | 0.3% | -1.5%
CCOc1ccccc1N1CC(C(=O)NCCC2=CCCCC2)CC1=O (configuration not stated) | . | -18.1 | -29.3% | ? | 9.6% | 3.8%
CC1(C)Cc2ccccc2-c2nnc(SCC(=O)Nc3ccc4c(c3)OCO4)n21 | 2.3% | ? | ? | 16.4µM* | -0.7% | -18.1%
CC(C)(C)c1ccc(C(=O)Nc2ccccc2C(=O)OCc2cc(=O)n3ccsc3n2)cc1 | 3.8% | . | 1.6% | -6.1% | -1.2% | -16.3%
C[C@@]12CCC(=O)C=C1C=CC1C2CC[C@]2(C)C1CC[C@@]21CCC(=O)O1 (some centres not stated) | 10.6% | . | . | . | . | .
COCCn1nnnc1CN(Cc1ccco1)Cc1cc2cc3c(cc2[nH]c1=O)OCO3 | 3.1% | -11.5 | -18.8% | ? | -33.4% | -2.7%
O=S(=O)(Nc1ccc2c(c1)nc1n2CCN(Cc2ccccc2)C1)c1ccccc1 | 5.7% | -1.3 | 23.1µM* | 23.1µM* | -2.4% | 4.2%
CC(C)(C)NCC(O)COc1ccccc1C1CCCC1 (configuration not stated) | . | -22.7 | 14.6µM* | ? | -49.8% | 32.0%
COCc1nnc(NC(=O)CCc2ccc(OC)cc2)s1 | 0.1% | 14.5 | -6.3% | 6.1% | -0.3% | -0.5%
COCC(=O)c1[nH]c2ccccc2c1C | 3.9% | 16.6 | ? | 25.9µM* | -11.8% | -4.8%
CC(C)(C)c1ccc(C(=O)N2CCC2(C)C(=O)Nc2ccc3nc[nH]c3c2)cc1 (configuration not stated) | . | -17.7 | 18.4µM* | 14.6µM* | -21.6% | -2.3%
Cc1cc(-c2nn(-c3ccccc3F)cc2CN2CCN(c3ccncc3)CC2)c(C)s1 | 0.0% | -84.6* | ? | ? | -30.3% | -20.5%
SMILES | TDP1 inh | IL1B secr inh | DT40 TDP1 no CPT | DT40 TDP1 CPT | HepG2 viability | TGFb SMAD3 inh
COc1ccccc1N1CCN(Cc2ccc(C(=O)O)cc2)CC1 | . | 36.1 | -4.0% | -3.0% | 1.1% | 1.1%
CCOc1ccc(NC(=O)c2ccc(NC(=O)CSc3nc4ccccc4c(=O)[nH]3)cc2)cc1 | 2.6% | 44.2 | 11.8% | 3.0% | -23.6% | 1.3%
COCCCNC(=O)c1cn(C)c(=O)c2cc(OC)c(OC)cc12 | 3.9% | 10.5 | -4.4% | 12.9% | -15.7% | 5.0%
CCCS(=O)(=O)N1CCC(n2c(C)nc3cccnc32)CC1 | 5.3% | . | 18.4µM* | 18.4µM* | -3.8% | -12.1%
O=C(CCCSCCCC(=O)NN=Cc1ccccc1)NN=Cc1ccccc1 | . | -2.8 | 23.1µM* | ? | -19.8% | 0.0%
COc1ccccc1NC(=O)Nc1ccc(Cc2ccncc2)cc1 | 5.1% | -87.0* | -2.9% | 7.8% | -4.6% | -1.6%
COCC1CCCN(Cc2cn(-c3ccccc3F)nc2-c2cc(C)sc2C)C1 (configuration not stated) | 0.0% | 0.0 | 18.4µM* | 16.4µM* | -100.1% | ?
